MITF act – MITF TRPM1 promoter activation in melanoma cells; SK-MEL-5 TRPM1-promoter luciferase, 24 h; % of positive control, neutral wells = 0; activation, % at 12.5 µM; 0.75% of 300,000 active; AID 588334;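 active = mean activation of at least 80% with every replicate also reaching 80%; inconclusive = mean reaches 80% but some replicate falls short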;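 also: 0% = neutral control wells and 100% = parthenolide positive control wells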
C2C12 statin – suppression of simvastatin myotoxicity | C2C12 myotubes + simvastatin, ATP luminescence, 48 h; scaled: DMSO 0, geranylgeraniol control 100 | 0.78% of 330,000 active | rescue of ATP level, % at 7.49 µM | AID 602340;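 active = mean ATP rescue above about 67%, or every replicate alone reaching that limit, limit read from the data, passing the limit was not always enough; inconclusive = no clear call, values can overlap the other calls; inactive = mean under the limit and some replicate under it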;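 also: myotubes were challenged with 10 µM simvastatin during compound exposure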
Wnt act – activates Wnt/beta-catenin signaling in a reporter cell assay; activator, plate reader; activation, % at 9.35 µM; 1.2% of 300,000 active; in the data active = activation above about 30%, passing the limit was not always enough; inconclusive = no clear call, values can overlap the other calls;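 also: 0% = neutral control wells and 100% = positive control wells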
GAA850 FXN act – increases GAA850 frataxin promoter reporter activity. HEK293 lucGAA850 FXN promoter luciferase reporter, 24 h; percent of 10 µM SAHA response. activation, % at 6 µM. 0.56% of 360,000 active. AID 540364;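 active = activation above the average of all compounds screened plus 3 SD, cutoff fixed separately per campaign, cut at about 7.5% in these data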;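 also: 0% = DMSO wells and 100% = 10 µM SAHA wells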
esBAF inh – SWI/SNF esBAF complex inhibition; mouse ES cells, Bmi1-luciferase knock-in reporter, 24 h; 100% = twice the neutral-well signal; 2% of 350,000 active; reporter increase, % at 12.5 µM; in the data active = activation above about 40%; inconclusive = no clear call, values can overlap the other calls;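 also: 0% = median of the plate's neutral control wells and 100% = double that signal; a rise in the Bmi1 reporter signal indicates esBAF inhibition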
GAA30 counter – counter-screen for GAA850 frataxin promoter activators: GAA30 promoter activation. shares compounds with GAA850 FXN act. HEK293 lucGAA30 FXN promoter luciferase, 24 h; DMSO = 0%, 5 µM ipriflavone = 100%. activation, % at 6 µM. 66% of 1,900 active;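 active = mean activation above the mean of solvent-only control wells plus 3 SD, cut at about 22% in these data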;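 also: counterscreen of GAA850 promoter hits where activity marks nonselective or luminescence artifacts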
GAA850 confirm – confirmation of GAA850 frataxin (FXN) promoter activators; shares compounds with GAA850 FXN act; HEK293 lucGAA850 FXN promoter luciferase reporter, 24 h; 100% = activation by SAHA; activation, % at 6 µM; 86% of 1,900 active; AID 588351;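 active = mean activation above a set limit taken from the primary screen, cut at about 8% in these data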;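 also: 0% = DMSO wells and 100% = 10 µM SAHA wells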
An asterisk follows results filed as active; ? = inconclusive; . = no result given. Only some compounds are listed: those with a hit (about 3.3% of all), similar ones and a draw of the others.

SMILES | MITF act | C2C12 statin | Wnt act | GAA850 FXN act | esBAF inh | GAA30 counter | GAA850 confirm
COc1ccc(C(=O)Nc2sc3c(c2C#N)CCN(C(C)=O)C3)cc1 | -16 | -17 | 2 | -2 | -8 | . | .
COc1ccc2c(c1OC)C(=O)N(c1cccc(C(F)(F)F)c1)C2 | 121* | -30 | . | 18* | 46* | 99* | 38*
CC(C)NC(=O)N[C@H]1CC[C@@H](CCNS(=O)(=O)c2ccc(F)cc2)O[C@H]1CO | . | -1 | . | . | 2 | . | .
CCCS(=O)(=O)N1CCCC(C(=O)NCCc2ccc(OC)c(OC)c2)C1 (stereo not given) | 11 | 5 | . | 0 | -7 | . | .
Cc1noc(C)c1NC(=O)Nc1cccc2c1O[C@@H](CN(C)C(=O)Nc1ccc(F)cc1)[C@@H](C)CN([C@@H](C)CO)C2=O | . | . | . | . | 3 | . | .
CCCC(=O)Nc1ccc2c(c1)C(=O)N(C)[C@@H]1CC[C@@H](CC(=O)Nc3ccccc3)O[C@@H]1CO2 | . | 11 | . | . | 0 | . | .
O=C(C[C@H]1CC[C@@H]2NC[C@@H](O)COC[C@H]2O1)NCCc1ccncc1 | . | -8 | . | . | -2 | . | .
CC(=O)c1sc(Nc2cccc(C)c2)nc1C | 13 | . | 6 | 7.8* | . | 101* | 31*
O=S(=O)(N[C@H]1CC[C@@H](CCn2cc(C3(O)CCCC3)nn2)O[C@H]1CO)c1ccc(Cl)cc1 | . | 17 | . | . | 2 | . | .
COC(=O)c1c(-c2cccs2)csc1NC(=O)c1cccnc1 | 59 | -14 | . | 9.8* | ? | 69* | 26*
O=C(Nc1ccc2c(c1)[C@@H]1C[C@H](CC(=O)N3CCCCC3)O[C@@H](CO)[C@@H]1O2)c1ccc2c(c1)OCO2 | . | -1 | . | . | 19 | . | .
COc1ccc(OCc2cc(C(=O)N3CCSCC3)no2)c(Cl)c1 | ? | . | 27 | 3 | . | . | .
NC(Cc1ccc(C(F)(F)F)cc1)c1csc(NC(=O)Nc2ccccc2Oc2ccccc2)n1 (stereo not given) | . | -18 | -3 | 12* | -88 | -20 | 8.2*
C[C@H]1CN([C@@H](C)CO)C(=O)c2cc(C#CC3CCCCC3)cnc2O[C@@H]1CN(C)S(C)(=O)=O | . | 8 | . | . | -1 | . | .
Cc1cc(C)n(CC(O)COc2ccc(Cl)cc2)n1 (stereo not given) | . | 2 | 1 | 3 | 4 | . | .
C[C@@H]1CN([C@@H](C)CO)C(=O)c2cc(-c3cccnc3)cnc2O[C@@H]1CN(C)C(=O)C1CCC1 | . | 15 | . | . | -3 | . | .
CCC(C)N(CCNC(=O)c1ccc2c(c1)NC(=O)c1ccccc1S2)C1CCCCC1 (stereo not given) | -10 | 4 | -5 | 11* | -3 | 18 | 11*
COc1cc(/C=N/NC(=O)c2cc3ccccc3cc2O)ccc1OCCN1CCCCC1 | 22 | 6 | -5 | 2 | 1 | . | .
Cc1noc(C)c1NC(=O)Nc1ccc2c(c1)C(=O)N([C@H](C)CO)C[C@@H](C)[C@@H](CN(C)Cc1ccc(C(=O)O)cc1)OCCCC[C@H](C)O2 | . | -14 | . | . | 6 | . | .
CC(=O)OC1CCC2(C)C(COc3ccc4ccc(=O)oc4c3)C(C)(O)CCC2C1(C)C (stereo not given) | 6 | -24 | . | 12* | 7 | -4 | 17*
Cc1ccc(-n2ncc3c(N4CCCC4)ncnc32)c(C)c1 | . | -4 | 29 | 7.6* | 21 | 72* | 24*
COCC(=O)N1C[C@@H](C)[C@H](OC)CN(C)C(=O)c2cc(NC(=O)c3ccc(OC)cc3)ccc2OC[C@@H]1C | . | 8 | . | . | 2 | . | .
CCOC(=O)c1c(NC(=O)CSc2nnc(-c3c[nH]c4ccccc34)n2CCOC)sc2c1CCCCC2 | . | -2 | -1 | 17* | 11 | 5 | 8.2*
Cc1cc(-c2cc(C(=O)NCc3ccccc3)on2)nc(S(C)(=O)=O)n1 | -24 | -22 | 2 | 9.7* | 6 | 50* | 26*
C[C@@H]1CN([C@H](C)CO)S(=O)(=O)c2ccc(C#CC3CC3)cc2O[C@H]1CN(C)C(=O)c1ccccn1 | . | 7 | . | . | 4 | . | .
COc1cc2c(cc1OC)/C(=C/C(=O)c1ccccc1)NCC2 | -9 | -13 | -3 | 8.5* | -6 | 29* | 15*
COc1ccc(CN(C)C[C@@H]2Oc3ccc(NC(=O)C4CCCCC4)cc3CC(=O)N([C@H](C)CO)C[C@@H]2C)cc1 | . | -12 | . | . | 0 | . | .

Bioassay records (PubChem BioAssay)
